Reference: the supplement of paper PMC12024529
“And” between values parts separate entries of the source, which are not always exact repeats. Identical values can stand only once.

The molecules below were run on HEK293 WT BDD-FVIII-Gluc (assay: secreted FVIII-Gluc luciferase Z-score vs DMSO control; higher = more FVIII-Gluc secretion). Settings: 5 µM.
Method: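 Natural plant-compound library (480 compounds, ST catalogue IDs) screened on HEK293 cells stably expressing WT BDD-FVIII-Gaussia luciferase fusion at 5 µM. Secreted Gluc activity in the medium is given as a Z-score relative to DMSO controls.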

Point of comparison: `COC(=O)C1(O)CC(O)C(NC(C)=O)C(C(O)C(O)CO)O1` (stereo not drawn), “secreted FVIII-Gluc luciferase Z-score” value 0.68. Against it:
- O=c1cc(-c2ccccc2)oc2cc(O)c(O)c(O)c12 — lower, -0.284
- NC(Cc1cnc[nH]1)C(=O)O (stereo not drawn) — lower, 0.443
- COc1cc(C=O)ccc1O — lower, 0.374
- O=c1c(O)c(-c2ccc(O)c(O)c2)oc2c(O[C@@H]3O[C@H](CO)[C@@H](O)[C@H](O)[C@H]3O)c(O)cc(O)c12 — higher, 1.19
- O=c1cc(-c2ccccc2O)oc2c(O)c(O)ccc12 — lower, 0.356
- O=c1ccn(C2OC(COP(=O)(O)O)C(O)C2O)c(=O)[nH]1 (stereo not drawn) — lower, 0.638
- COc1ccc2oc(-c3ccccc3)c(OC)c(=O)c2c1 — lower, 0.232
- Nc1nc2c(c(=O)[nH]1)N=C(CNc1ccc(C(=O)NC(CCC(=O)O)C(=O)O)cc1)CN2 (stereo not drawn) — lower, 0.62
- CC1=C(C2=C(C)C(C(C)C)C3=C(C(=O)C(O)C3O)C2O)C(O)C2=C(C(O)C(O)C2=O)C1C(C)C (stereo not drawn) — lower, -0.542
- CN1C(CC(=O)c2ccccc2)CCC[C@H]1C[C@H](O)c1ccccc1 (stereo partly drawn) — lower, 0.401
- CC1C(=O)OC2CC34C5CC(C(C)(C)C)C36C(OC(=O)C6O)OC4(C(=O)O5)C21O (stereo not drawn) — lower, -0.604
- O=c1cc(-c2cccc(O)c2)oc2cccc(O)c12 — lower, 0.424
- CO[C@H]1/C=C/O[C@@]2(C)Oc3c(C)c(O)c4c(O)c(c(C=O)c(O)c4c3C2=O)NC(=O)/C(C)=C\C=C\[C@H](C)[C@H](O)[C@@H](C)[C@@H](O)[C@@H](C)[C@H](OC(C)=O)[C@@H]1C — higher, 1.13
- Cc1c(C)c2c(c(C)c1OC(=O)CCC(=O)O)CC[C@@](C)(CCC[C@H](C)CCC[C@H](C)CCCC(C)C)O2 — lower, 0.648
- COc1cc([C@@H]2Oc3cc(C4Oc5cc(O)cc(O)c5C(=O)[C@H]4O)ccc3O[C@H]2CO)ccc1O (stereo partly drawn) — lower, 0.0424
- COc1ccc(-c2coc3ccc(OC4OC(COC(C)=O)C(OC(C)=O)C(OC(C)=O)C4OC(C)=O)c(OC(C)=O)c3c2=O)cc1 (stereo not drawn) — lower, -0.543
- CN1CCC[C@H]1c1cccnc1 — lower, 0.197
- COc1cc(CNC(=O)CCCCCCC(C)C)ccc1O — lower, -0.541
- COc1cc2c(cc1OC)C(Cc1ccc(OC)c(OC)c1Oc1cc3c(cc1OC)-c1c(OC)c(OC)cc4c1C(C3)N(C)CC4)N(C)CC2 (stereo not drawn) — lower, 0.304
- COc1ccc(OC)c(C2Nc3ccccc3NC3=C2C(=O)CC(C)(C)C3)c1Br (stereo not drawn) — lower, 0.0362
- O=c1cc[nH]c(=S)[nH]1 — lower, 0.275
- Cc1cc2ccc(=O)oc2cc1OC[C@@H](O)C(C)(C)O — lower, -0.00524
- Cc1c(-c2ccccc2)oc2cc(O)ccc2c1=O — lower, -0.0243
- O=c1cc(-c2ccccc2)oc2c1ccc1ccccc12 — lower, 0.373
- COc1c2ccoc2cc2oc(=O)ccc12 — lower, 0.335
- O=C(N[C@H](CO)[C@H](O)c1ccc([N+](=O)[O-])cc1)C(Cl)Cl — higher, 0.907
- COc1ccc(-c2cc(=O)c3c(O)cc(O)cc3o2)cc1 — lower, 0.381
- COc1ccc2[nH]c(=O)c3c(c2c1)OC(C)(C)C=C3 — lower, -1.14
- C[C@H]1C[C@]2(O[C@@H]2C)C(=O)O[C@@H]2CCN(C)C/C=C(/COC(=O)[C@]1(C)O)C2=O — lower, 0.213
- COc1ccccc1CC(Cc1nc2ccccc2[nH]1)c1nc2ccccc2[nH]1 (stereo not drawn) — lower, 0.163
- COc1ccc(C(=O)C2C3C4COC(O4)C(=O)C3C3C=Cc4ccccc4N32)c(OC)c1 (stereo not drawn) — lower, -0.809
- CC[C@H](CC[C@@H](C)[C@H]1CC[C@H]2[C@@H]3CC=C4C[C@@H](O)CC[C@]4(C)[C@H]3CC[C@]12C)C(C)C — lower, -0.318
- O=c1c(-c2ccc(O)cc2)coc2cc(O)cc(O)c12 — lower, -1.4
- CCC12CCCN3CCc4c(n(c5ccccc45)C(O)(C(=O)OC)C1)C32 (stereo not drawn) — lower, 0.301
- O=c1cc(-c2ccc(O)cc2O)oc2ccccc12 — lower, 0.498
- O=C1C[C@@H](c2ccccc2)Oc2cc(O)cc(O)c21 — higher, 0.733

In the case of `O=C(CCc1ccc(O)cc1)c1c(O)cc(O)cc1O[C@@H]1O[C@H](CO)[C@@H](O)[C@H](O)[C@H]1O`, the “secreted FVIII-Gluc luciferase Z-score” value is reported as 0.224 and 0.244.
